Results: the supplement of paper PMC9925115
± gives the uncertainty stated by the source.

Each compound was assayed on FLX1 (assay: cell viability z-score within plate (CellTiter-Glo), mean of 3 biological replicates; higher = higher viability relative to plate (less growth inhibition)). Conditions: 2 µM; time (hr): 120.
Protocol: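 FLX1 fibrolamellar carcinoma cells (DNAJB1-PRKACA fusion), 600 cells/well in 384-well plates, treated with a Selleck kinase inhibitor library (L1200) at 2 uM for 5 days (120 hr); viability by CellTiter-Glo. A z-score was computed within each plate and averaged over three biological replicates.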
`O=C(Nc1ccc(-c2ccnc(Nc3ccc(N4CCOCC4)cc3)n2)cc1)C1CCCN1` (configuration not stated) was tested, and the “cell viability z-score within plate” value was 0.342 ± 0.56.
With `CCN(CC)CCCCNc1ncc2cc(-c3cc(OC)cc(OC)c3)c(NC(=O)NC(C)(C)C)nc2n1` the “cell viability z-score within plate” value was -0.321 ± 0.21.
`Cn1c(Nc2ccc(C(F)(F)F)cc2)nc2cc(Oc3ccnc(-c4ncc(C(F)(F)F)[nH]4)c3)ccc21` was tested, and the “cell viability z-score within plate” value was 0.193 ± 0.26.
In the case of `Clc1ccc(Nc2nnc(Cc3ccncc3)c3ccccc23)cc1` [Vatalanib (PTK787) 2HCl], the “cell viability z-score within plate” value is reported as -0.254 ± 0.59.
For `COc1cccc(-c2cc(=O)c3ccccc3o2)c1N`, the “cell viability z-score within plate” value was 0.538 ± 0.2.
With `Cc1ccc(NC(=O)c2cccc(N(C)C)c2)cc1NC(=O)c1ccc(O)cc1` the “cell viability z-score within plate” value was -0.188 ± 0.87.
In the case of `Cc1[nH]c(/C=C2\C(=O)Nc3ccc(S(=O)(=O)N(C)c4cccc(Cl)c4)cc32)c(C)c1C(=O)N1CCN(C)CC1`, the “cell viability z-score within plate” value is reported as -0.214 ± 0.72.
For `CCS(=O)(=O)Nc1ccc2c(c1)/C(=C(/Nc1ccc(CN3CCCCC3)cc1)c1ccccc1)C(=O)N2` [Hesperadin], the “cell viability z-score within plate” value was -2.01 ± 0.23.
With `CN1CCC(COc2cnc(-c3cccc(Cn4nc(-c5cccc(C#N)c5)ccc4=O)c3)nc2)CC1` the “cell viability z-score within plate” value was -0.645 ± 0.46.
With `Cc1[nH]c(/C=C2\C(=O)Nc3ccc(S(=O)(=O)Cc4c(Cl)cccc4Cl)cc32)c(C)c1C(=O)N1CCC[C@@H]1CN1CCCC1` the “cell viability z-score within plate” value was 0.00363 ± 0.67.
`Cc1cc2c(F)c(Oc3ncnn4cc(OC[C@@H](C)OC(=O)[C@H](C)N)c(C)c34)ccc2[nH]1` was tested, and the “cell viability z-score within plate” value was 0.531 ± 0.22.
With `CN1CCN(Cc2ccc(-c3cnc4[nH]cc(-c5ccc6[nH]ccc6c5)c4c3)cc2)CC1` the “cell viability z-score within plate” value was -0.36 ± 0.19.
`CCOc1ccn(-c2ccc(F)cc2)c(=O)c1C(=O)Nc1ccc(Oc2ccnc(N)c2Cl)c(F)c1` was tested, and the “cell viability z-score within plate” value was -0.36 ± 1.2.
For `CCc1cc(Nc2nccc(-c3c(-c4ccc(OC)c(C(=O)Nc5c(F)cccc5F)c4)nc4ccccn34)n2)c(OC)cc1N1CCC(N2CCN(S(C)(=O)=O)CC2)CC1`, the “cell viability z-score within plate” value was 0.744 ± 0.54.
In the case of `COc1ccc(CNC(=O)Nc2ncc([N+](=O)[O-])s2)cc1`, the “cell viability z-score within plate” value is reported as 0.771 ± 0.6.
With `CO[C@H]1C[C@@H]2CC[C@@H](C)[C@@](O)(O2)C(=O)C(=O)N2CCCC[C@H]2C(=O)O[C@H]([C@H](C)C[C@@H]2CC[C@@H](OP(C)(C)=O)[C@H](OC)C2)CC(=O)[C@H](C)/C=C(\C)[C@@H](O)[C@@H](OC)C(=O)[C@H](C)C[C@H](C)/C=C/C=C/C=C/1C` [Ridaforolimus (Deforolimus, MK-8669)] the “cell viability z-score within plate” value was -0.102 ± 0.36.
In the case of `CCN1CCN(Cc2ccc(Nc3ncc(F)c(-c4cc(F)c5nc(C)n(C(C)C)c5c4)n3)nc2)CC1`, the “cell viability z-score within plate” value is reported as 0.939 ± 0.8.
For `CO[C@@H](C(=O)N1Cc2[nH]nc(NC(=O)c3ccc(N4CCN(C)CC4)cc3)c2C1)c1ccccc1`, the “cell viability z-score within plate” value was 0.348 ± 0.073.
`COc1ccc(F)c(F)c1C(=O)c1cnc(NC2CCN(S(C)(=O)=O)CC2)nc1N` was tested, and the “cell viability z-score within plate” value was 0.272 ± 0.44.
`Cc1nc(Nc2ncc(C(=O)Nc3c(C)cccc3Cl)s2)cc(N2CCN(CCO)CC2)n1` [Dasatinib] was tested, and the “cell viability z-score within plate” value was -1.19 ± 0.2.
In the case of `Cc1cc(O)c2c(c1)C(=O)c1cccc(O)c1C2=O` [Chrysophanic Acid], the “cell viability z-score within plate” value is reported as 0.539 ± 0.3.
With `CC[C@@H]1C(=O)N(C)c2cnc(Nc3ccc(C(=O)N[C@H]4CC[C@H](N5CCN(CC6CC6)CC5)CC4)cc3OC)nc2N1C(C)C` [Volasertib (BI 6727)] the “cell viability z-score within plate” value was -0.186 ± 0.53.
In the case of `CCN1CCN(Cc2ccc(-c3cc4c(N[C@H](C)c5ccccc5)ncnc4[nH]3)cc2)CC1`, the “cell viability z-score within plate” value is reported as 0.278 ± 0.61.
`CCOc1cc2ncc(C#N)c(Nc3ccc(F)c(Cl)c3)c2cc1NC(=O)/C=C/CN(C)C` [Pelitinib (EKB-569)] was tested, and the “cell viability z-score within plate” value was -1.38 ± 0.64.
With `Cc1cc2c(F)c(Oc3ncnn4cc(OC[C@@H](C)O)c(C)c34)ccc2[nH]1` the “cell viability z-score within plate” value was -1.45 ± 0.81.
For `Cc1cnc(NC(=O)Nc2cc(Br)c(C)cc2OC[C@@H]2CNCCO2)cn1`, the “cell viability z-score within plate” value was 0.709 ± 0.31.
With `COc1cc2c(Oc3ccc(NC(=O)C4(C(=O)Nc5ccc(F)cc5)CC4)cc3F)ccnc2cc1OCCCN1CCOCC1` the “cell viability z-score within plate” value was -0.77 ± 2.3.
In the case of `Nc1ncnc2c1c(-c1cnc3[nH]ccc3c1)nn2C1CCCC1`, the “cell viability z-score within plate” value is reported as -0.241 ± 0.65.
With `CC(C)(C)NS(=O)(=O)c1cncc(-c2cc(F)c3nc(N)nn3c2)c1` the “cell viability z-score within plate” value was 0.16 ± 0.77.
`C[C@@H]1CN(CC(=O)Nc2ccc3c(c2)Cc2cccc(-c4cc(=O)cc(N5CCOCC5)o4)c2S3)C[C@H](C)O1` was tested, and the “cell viability z-score within plate” value was 0.915 ± 0.16.
In the case of `COc1cc(F)c(F)c(Nc2ccc(I)cc2F)c1NS(=O)(=O)C1(C[C@H](O)CO)CC1` [Refametinib (RDEA119, Bay 86-9766)], the “cell viability z-score within plate” value is reported as -1.34 ± 1.7.
For `COc1ccc(S(=O)(=O)N(CCO)c2ccccc2CN(C)C/C=C/c2ccc(Cl)cc2)cc1` [KN-93 Phosphate], the “cell viability z-score within plate” value was 0.23 ± 0.54.
